Laboratory results reported in the supplement of paper PMC12494721.
Structures can show the parent of a compound that is named as a salt.

Tested on: Ruminococcus gnavus DSM 108212
Assay: growth (OD595) fold change vs plate DMSO controls (fold change (ratio)); higher = more growth
Settings: incubation time: 27 h, anaerobic, 37 °C;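 for the amine columns active = adjusted P below 0.05 in both replicates with a change the same way and a mean fold change under 0.8 or over 1.25; inactive = the rest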
Method in brief: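 Growth is calculated as fold change against the median of the DMSO control wells on each plate. Readings at 595 nm from anaerobic mGAM cultures (96-well, 27 h, 37 °C) were blank-subtracted, background-corrected with 20 µM compound solutions in water, and converted to OD by a calibration factor of 5. Fold changes above 1.5 were recorded as NA, and results are means of 2 biological replicates.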

Compound	growth
O=C1CN(/N=C/c2ccc(-c3ccc([N+](=O)[O-])cc3)o2)C(=O)N1 [Dantrolene sodium salt] (20 µM)	0.79
CN1CCCN=C1/C=C/c1cccs1 [Pyrantel tartrate] (20 µM)	1.04
C[C@H](CCc1ccccc1)NC[C@H](O)c1ccc(O)c(C(N)=O)c1 [Dilevalol] (20 µM)	1.1
CN1CCC(=C2c3ccccc3CCc3sccc32)CC1 [Pizotifen malate] (20 µM)	0.963
CCOC(=O)c1ccc(C#Cc2ccc3c(c2)C(C)(C)CCS3)nc1 [Tazarotene] (20 µM)	0.972
CCC(=O)OCC(=O)[C@@]1(OC(=O)CC)[C@@H](C)C[C@H]2[C@@H]3CCC4=CC(=O)C=C[C@]4(C)[C@@]3(Cl)[C@@H](O)C[C@@]21C [Beclomethasone dipropionate] (20 µM)	1.22
CC1=NN(c2ccccc2)C(=O)C1 [Edaravone] (20 µM)	0.963
CO/N=C(\C(=O)N[C@@H]1C(=O)N2C(C(=O)OCOC(=O)C(C)(C)C)=C(/C=C\c3scnc3C)CS[C@H]12)c1csc(N)n1 [Cefditoren Pivoxil] (20 µM)	0.996
Nc1ncnc2c1ncn2[C@@H]1O[C@H](CO)[C@@H](O)[C@@H]1O [Vidarabine] (20 µM)	0.857
O=C(O)c1ccccc1Nc1cccc(C(F)(F)F)c1 [Flufenamic acid] (20 µM)	0.538
CCc1ccc(CCOc2ccc(CC3SC(=O)NC3=O)cc2)nc1 (configuration not stated) [Pioglitazone] (20 µM)	0.816

Tested on: Klebsiella aerogenes DSM 30053
Assay: fold change of Histamine concentration vs plate DMSO controls (fold change (ratio)); higher = more amine produced, active = hit call of the paper (significant change in both replicates, either direction)
Settings: incubation time: 27 h, anaerobic, 37 °C
Method in brief: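 Each value is the fold change relative to DMSO-only wells on the same plate. Four gut bacterial strains were grown anaerobically in mGAM at 37 °C for 27 h in 80 µL wells, starting at OD 0.1 before a 1:1 dilution, with compounds at 20 µM final (sweeteners 50 µM). Whole cultures were extracted with cold acetonitrile/methanol containing 0.1% formic acid, centrifuged, and amines were quantified by LC–triple-quadrupole MS (dynamic MRM) against external calibration curves with within-batch drift correction. Values are means of 2 biological replicates.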

Compound	fold change of Histamine concentration
CCCCCCCCCCCCCCCCCCCCCC(=O)Nc1ccn([C@@H]2O[C@H](CO)[C@@H](O)[C@@H]2O)c(=O)n1 [Enocitabine] (20 µM)	1.03 (inactive)
COCC1=C(C(=O)OC(C)OC(=O)OC(C)C)N2C(=O)[C@@H](NC(=O)/C(=N\OC)c3csc(N)n3)[C@H]2SC1 (some centres not stated) [Cefpodoxime proxetil] (20 µM)	1.06 (inactive)
COc1cccc2c1C(=O)c1c(O)c3c(c(O)c1C2=O)C[C@@](O)(C(=O)CO)C[C@@H]3O[C@H]1C[C@H](N)[C@@H](O)[C@H](C)O1 [Epirubicin hydrochloride] (20 µM)	1.01 (inactive)
CN1CCCN(C(c2ccccc2)c2ccc(Cl)cc2)CC1 (configuration not stated) [Homochlorcyclizine dihydrochloride] (20 µM)	0.994 (inactive)
COc1ccc(/C=C/C(=O)Nc2ccccc2C(=O)O)cc1OC [Tranilast] (20 µM)	0.89 (inactive)
CC(C)Nc1ncccn1 [Isaxonine] (20 µM)	0.936 (inactive)
CC(=O)N[C@@H](CS)C(=O)O [Acetylcysteine] (20 µM)	1.14 (inactive)
C=C1C[C@@]23CC[C@H]4[C@@](C)(CCC[C@@]4(C)C(=O)O[C@@H]4O[C@H](CO)[C@@H](O)[C@H](O)[C@H]4O)[C@@H]2CC[C@]1(O[C@@H]1O[C@H](CO)[C@@H](O)[C@H](O)[C@H]1O[C@@H]1O[C@H](CO)[C@@H](O)[C@H](O)[C@H]1O)C3 [Stevioside] (50 µM)	0.984 (inactive)
Nc1ccc(S(=O)(=O)Nc2nccs2)cc1 [Sulfathiazole] (20 µM)	1 (inactive)
CC(=O)OCC(=O)[C@@]1(O)CC[C@H]2[C@@H]3CCC4=CC(=O)C=C[C@]4(C)[C@@]3(F)[C@@H](O)C[C@@]21C [Isoflupredone acetate] (20 µM)	1.09 (inactive)
CC(=O)CCCCn1c(=O)c2c(ncn2C)n(C)c1=O [Pentoxifylline] (20 µM)	1 (inactive)
CCN(CC)CCOC(=O)C1(C2CCCCC2)CCCCC1 [Dicyclomine hydrochloride] (20 µM)	1.01 (inactive)
CC(=O)OCC(=O)[C@@]1(O)[C@H](C)C[C@H]2[C@@H]3CCC4=CC(=O)C=C[C@]4(C)[C@@]3(F)[C@@H](O)C[C@@]21C [Dexamethasone acetate] (20 µM)	1.02 (inactive)
Cc1nc2n(c(=O)c1CCN1CCC(c3noc4cc(F)ccc34)CC1)CCCC2O (configuration not stated) [Paliperidone] (20 µM)	1.05 (inactive)
O=C(Nc1cccc2c(=O)cc(-c3nnn[nH]3)oc12)c1ccc(OCCCCc2ccccc2)cc1 [Pranlukast] (20 µM)	0.986 (inactive)
CCC(Cc1c(I)cc(I)c(N)c1I)C(=O)O (configuration not stated) [Iopanoic acid] (20 µM)	0.999 (inactive)
